In the supplement of paper PMC10849652:
Of roughly 7,900 targets only a part is listed; those with a hit were picked by preference. About 0.6% of all pairs of compound and target were hits.

Compound: c1cn2cc(-c3ccc4cn[nH]c4c3)nc(Nc3ccc(N4CCOCC4)cc3)c2n1 [entospletinib]
Assay: log2 fold change, soluble protein after heating vs DMSO (PISA); higher = thermal stabilisation; K562 cells, 10 uM, 30 min; active = over 0.2 and 3.5 SD of the protein, either way, in both replicates (recomputed)
Procedure, shortened: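 K562 cells at 2×10^6 cells/mL were exposed to 10 μM compound for 30 min, then aliquots were heated for 3 min across 48°C-58°C, pooled, and extracted in PBS containing 0.5% NP-40 at 4°C. The supernatant after 21,000xg for 90 min was taken as soluble protein and measured by TMTpro 16plex LC-MS/MS with channel sums equalised. Thermal stability is reported relative to control samples, with values from duplicates. Fold changes are given on a log2 scale.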

Sequence of UniProt Q9H777 (Q9H777 whole entry, looked up): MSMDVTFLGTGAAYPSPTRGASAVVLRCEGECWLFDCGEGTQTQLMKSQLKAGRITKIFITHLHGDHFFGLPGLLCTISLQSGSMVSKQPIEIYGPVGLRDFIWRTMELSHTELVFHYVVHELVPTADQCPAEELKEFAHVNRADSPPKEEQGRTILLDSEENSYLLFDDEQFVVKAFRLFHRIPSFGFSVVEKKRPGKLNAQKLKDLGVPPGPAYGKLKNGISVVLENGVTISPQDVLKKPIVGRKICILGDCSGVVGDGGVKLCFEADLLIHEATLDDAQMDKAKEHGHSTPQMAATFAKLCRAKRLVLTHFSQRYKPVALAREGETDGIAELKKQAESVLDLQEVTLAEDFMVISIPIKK
Sequence of UniProt P23919 (P23919 whole entry, looked up): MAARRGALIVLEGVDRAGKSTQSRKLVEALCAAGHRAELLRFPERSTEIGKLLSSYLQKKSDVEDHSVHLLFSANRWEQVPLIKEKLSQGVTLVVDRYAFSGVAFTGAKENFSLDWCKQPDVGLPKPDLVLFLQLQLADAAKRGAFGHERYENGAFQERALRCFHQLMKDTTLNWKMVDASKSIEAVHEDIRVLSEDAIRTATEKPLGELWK
Sequence of UniProt Q16254 (Q16254 whole entry, looked up): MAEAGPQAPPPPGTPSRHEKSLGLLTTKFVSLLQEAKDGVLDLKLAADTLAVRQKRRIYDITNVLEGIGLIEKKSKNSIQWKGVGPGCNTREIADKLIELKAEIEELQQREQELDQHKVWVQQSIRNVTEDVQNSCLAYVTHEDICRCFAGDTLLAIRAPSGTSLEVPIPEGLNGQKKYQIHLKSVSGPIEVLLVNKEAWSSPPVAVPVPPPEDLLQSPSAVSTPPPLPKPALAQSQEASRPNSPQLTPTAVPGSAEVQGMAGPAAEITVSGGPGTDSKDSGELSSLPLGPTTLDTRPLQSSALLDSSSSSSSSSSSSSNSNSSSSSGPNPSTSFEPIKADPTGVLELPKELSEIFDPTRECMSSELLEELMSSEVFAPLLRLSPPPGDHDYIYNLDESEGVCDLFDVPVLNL
Sequence of UniProt O60573 (O60573 whole entry, looked up): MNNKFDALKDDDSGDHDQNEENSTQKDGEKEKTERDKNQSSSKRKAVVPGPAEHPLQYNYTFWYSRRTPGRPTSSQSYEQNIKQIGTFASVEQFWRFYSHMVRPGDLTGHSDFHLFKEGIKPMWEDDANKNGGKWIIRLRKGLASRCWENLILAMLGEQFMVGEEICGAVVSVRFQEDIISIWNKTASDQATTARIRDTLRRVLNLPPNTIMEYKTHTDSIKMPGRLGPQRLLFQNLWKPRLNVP
Sequence of UniProt Q16531 (Q16531 whole entry, looked up): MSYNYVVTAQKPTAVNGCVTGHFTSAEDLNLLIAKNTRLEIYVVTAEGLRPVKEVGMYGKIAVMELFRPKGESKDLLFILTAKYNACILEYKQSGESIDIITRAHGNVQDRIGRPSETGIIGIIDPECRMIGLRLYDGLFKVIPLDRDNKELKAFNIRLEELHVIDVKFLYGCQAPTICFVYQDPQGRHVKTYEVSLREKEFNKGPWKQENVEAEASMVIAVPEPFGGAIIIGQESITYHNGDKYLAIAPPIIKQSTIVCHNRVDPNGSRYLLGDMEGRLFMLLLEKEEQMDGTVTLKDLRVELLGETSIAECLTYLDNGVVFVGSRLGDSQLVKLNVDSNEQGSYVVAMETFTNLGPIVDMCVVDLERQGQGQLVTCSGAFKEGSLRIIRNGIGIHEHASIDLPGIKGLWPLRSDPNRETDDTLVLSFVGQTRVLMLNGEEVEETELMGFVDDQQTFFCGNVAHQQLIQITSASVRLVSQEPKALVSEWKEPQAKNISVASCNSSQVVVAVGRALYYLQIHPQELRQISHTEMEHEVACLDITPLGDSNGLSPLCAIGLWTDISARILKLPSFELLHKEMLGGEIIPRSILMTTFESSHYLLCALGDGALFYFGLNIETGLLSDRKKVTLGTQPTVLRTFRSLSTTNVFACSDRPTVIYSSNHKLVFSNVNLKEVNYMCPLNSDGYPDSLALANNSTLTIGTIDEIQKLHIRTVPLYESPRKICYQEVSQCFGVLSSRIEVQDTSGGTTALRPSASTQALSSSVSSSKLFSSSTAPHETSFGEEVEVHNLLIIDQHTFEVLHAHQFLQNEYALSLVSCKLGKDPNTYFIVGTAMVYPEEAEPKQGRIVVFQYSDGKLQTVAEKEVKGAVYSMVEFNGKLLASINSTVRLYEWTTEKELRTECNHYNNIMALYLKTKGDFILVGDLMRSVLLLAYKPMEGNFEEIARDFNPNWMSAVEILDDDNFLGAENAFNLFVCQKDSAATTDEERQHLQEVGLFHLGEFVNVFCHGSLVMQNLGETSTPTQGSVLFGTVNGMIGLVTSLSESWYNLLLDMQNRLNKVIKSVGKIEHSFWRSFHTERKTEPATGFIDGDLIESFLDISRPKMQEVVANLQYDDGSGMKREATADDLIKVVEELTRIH
Sequence of UniProt P13498 (P13498 whole entry, looked up): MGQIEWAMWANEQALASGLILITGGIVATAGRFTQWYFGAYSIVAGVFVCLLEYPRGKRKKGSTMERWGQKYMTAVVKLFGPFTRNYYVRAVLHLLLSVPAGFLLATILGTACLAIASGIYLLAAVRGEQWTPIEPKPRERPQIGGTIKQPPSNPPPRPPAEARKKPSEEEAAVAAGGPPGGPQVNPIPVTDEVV
Sequence of UniProt Q9NZJ5 (Q9NZJ5 whole entry, looked up): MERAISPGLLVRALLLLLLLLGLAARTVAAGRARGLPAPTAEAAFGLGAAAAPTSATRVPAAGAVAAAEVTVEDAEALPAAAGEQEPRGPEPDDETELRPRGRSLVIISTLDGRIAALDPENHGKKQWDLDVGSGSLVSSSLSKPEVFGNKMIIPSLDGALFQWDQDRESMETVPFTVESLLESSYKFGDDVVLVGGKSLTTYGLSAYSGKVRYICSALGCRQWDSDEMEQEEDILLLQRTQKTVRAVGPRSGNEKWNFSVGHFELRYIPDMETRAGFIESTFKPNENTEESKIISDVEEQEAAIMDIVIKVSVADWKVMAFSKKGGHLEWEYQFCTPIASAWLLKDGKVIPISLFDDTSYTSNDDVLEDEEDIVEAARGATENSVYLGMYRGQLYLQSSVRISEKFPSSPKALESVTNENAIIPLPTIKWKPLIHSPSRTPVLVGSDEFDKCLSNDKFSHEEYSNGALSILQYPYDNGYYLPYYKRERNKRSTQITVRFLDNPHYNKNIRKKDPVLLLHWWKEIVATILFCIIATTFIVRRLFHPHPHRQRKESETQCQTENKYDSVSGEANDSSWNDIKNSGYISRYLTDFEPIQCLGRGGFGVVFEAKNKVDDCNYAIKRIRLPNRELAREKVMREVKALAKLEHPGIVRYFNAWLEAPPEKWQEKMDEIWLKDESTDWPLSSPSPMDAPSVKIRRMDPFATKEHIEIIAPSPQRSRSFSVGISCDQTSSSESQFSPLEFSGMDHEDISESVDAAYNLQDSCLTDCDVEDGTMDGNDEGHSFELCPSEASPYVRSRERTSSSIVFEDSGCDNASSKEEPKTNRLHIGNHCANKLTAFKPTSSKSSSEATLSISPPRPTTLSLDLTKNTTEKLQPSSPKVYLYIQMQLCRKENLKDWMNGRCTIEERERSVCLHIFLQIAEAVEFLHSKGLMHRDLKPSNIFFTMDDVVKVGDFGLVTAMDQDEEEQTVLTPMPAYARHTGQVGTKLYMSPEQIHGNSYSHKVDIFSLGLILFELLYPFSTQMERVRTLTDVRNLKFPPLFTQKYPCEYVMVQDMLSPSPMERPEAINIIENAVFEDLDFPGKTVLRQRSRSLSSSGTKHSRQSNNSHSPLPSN
Sequence of UniProt Q9NXW2 (Q9NXW2 whole entry, looked up): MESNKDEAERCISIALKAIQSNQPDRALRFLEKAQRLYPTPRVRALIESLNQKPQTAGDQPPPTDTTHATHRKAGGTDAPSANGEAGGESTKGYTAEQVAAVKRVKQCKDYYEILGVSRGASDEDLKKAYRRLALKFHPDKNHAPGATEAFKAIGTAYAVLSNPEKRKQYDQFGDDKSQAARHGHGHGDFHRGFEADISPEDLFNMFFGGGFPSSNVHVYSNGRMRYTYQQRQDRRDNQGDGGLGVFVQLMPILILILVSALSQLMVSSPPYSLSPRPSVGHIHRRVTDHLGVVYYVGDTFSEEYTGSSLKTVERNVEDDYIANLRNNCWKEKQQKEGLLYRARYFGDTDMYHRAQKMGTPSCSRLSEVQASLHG
Sequence of UniProt P26641 (P26641 whole entry, looked up): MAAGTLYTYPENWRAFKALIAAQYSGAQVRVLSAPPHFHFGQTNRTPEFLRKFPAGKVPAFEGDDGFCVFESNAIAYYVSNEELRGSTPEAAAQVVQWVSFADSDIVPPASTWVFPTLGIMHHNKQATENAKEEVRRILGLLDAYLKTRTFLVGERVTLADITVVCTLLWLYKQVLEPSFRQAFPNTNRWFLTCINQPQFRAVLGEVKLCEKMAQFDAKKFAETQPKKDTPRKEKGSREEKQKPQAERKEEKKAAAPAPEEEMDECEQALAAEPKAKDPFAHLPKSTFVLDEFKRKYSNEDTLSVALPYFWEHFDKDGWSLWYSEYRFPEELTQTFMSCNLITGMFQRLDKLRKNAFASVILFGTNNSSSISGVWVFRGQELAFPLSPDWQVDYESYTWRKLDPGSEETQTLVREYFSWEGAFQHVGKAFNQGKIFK
Sequence of UniProt Q14320 (Q14320 whole entry, looked up): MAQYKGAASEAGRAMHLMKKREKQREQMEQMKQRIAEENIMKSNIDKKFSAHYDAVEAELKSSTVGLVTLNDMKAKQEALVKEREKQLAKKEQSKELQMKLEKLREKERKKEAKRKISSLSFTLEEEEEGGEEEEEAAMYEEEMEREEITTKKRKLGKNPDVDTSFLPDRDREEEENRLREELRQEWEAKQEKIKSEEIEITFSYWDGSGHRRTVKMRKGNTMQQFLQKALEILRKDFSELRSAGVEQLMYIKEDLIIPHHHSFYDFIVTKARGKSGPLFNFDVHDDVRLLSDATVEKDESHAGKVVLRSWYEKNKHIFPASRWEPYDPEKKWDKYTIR

log2 fold change, inactive:
EEF1A1 (UniProt P68104) 0.046
EIF4A1 (UniProt P60842) -0.083
DHRS7B (UniProt Q6IAN0) 0.134
FADS1, A0A0A0MR51 0.055
ERCC6 (UniProt Q03468) 0.045
DBT (UniProt P11182) 0.025
FAM160A2 isoform 2 (UniProt Q8N612) 0.039
EIF2S3 (UniProt P41091) -0.051
EEF1G isoform 2 (UniProt P26641) -0.012
ESYT1 isoform 2 (UniProt Q9BSJ8) 0.003
CYBA (UniProt P13498) 0.069
FAM50A (UniProt Q14320) -0.006
DNAJB12 (UniProt Q9NXW2) 0.01
DUS3L (UniProt Q96G46) -0.086
EDC3 (UniProt Q96F86) -0.068
DFFB (UniProt O76075) -0.024
ELAC1 (UniProt Q9H777) 0.069
DTNBP1 (UniProt Q96EV8) 0.004
CTNNB1 (UniProt P35222) -0.212
CYP51A1 (UniProt Q16850) 0.093
EEF1AKNMT (UniProt Q8N6R0) 0.059
DNAH11 (UniProt Q96DT5) 0.115
DDB1 isoform 2 (UniProt Q16531) 0.162
DDX5 (UniProt P17844) -0.019
EFL1 (UniProt Q7Z2Z2) -0.06
CTSB (UniProt P07858) 0.008
E2F4 (UniProt Q16254) 0.02
DDX39A (UniProt O00148) 0.022
EIF4E2 (UniProt O60573) -0.107
DTYMK (UniProt P23919) 0.013
DYNC1I2 isoform 2 (UniProt Q13409) 0.082
DNAH10 (UniProt Q8IVF4) -0.132
EIF2AK3 (UniProt Q9NZJ5) -0.03
EXOC2 (UniProt Q96KP1) -0.005
